Inconclusive results are not listed. The source made the active and inactive calls. Rule for the calls, unless noted: active = hit-call score of the fitted dose curve at least 0.9, where 1 is the maximum; inconclusive = response in the unintended direction; inactive = score below 0.9.

Nuclear receptor subfamily 4 group A member 2 (Homo sapiens), sequence (P43354 whole entry, looked up): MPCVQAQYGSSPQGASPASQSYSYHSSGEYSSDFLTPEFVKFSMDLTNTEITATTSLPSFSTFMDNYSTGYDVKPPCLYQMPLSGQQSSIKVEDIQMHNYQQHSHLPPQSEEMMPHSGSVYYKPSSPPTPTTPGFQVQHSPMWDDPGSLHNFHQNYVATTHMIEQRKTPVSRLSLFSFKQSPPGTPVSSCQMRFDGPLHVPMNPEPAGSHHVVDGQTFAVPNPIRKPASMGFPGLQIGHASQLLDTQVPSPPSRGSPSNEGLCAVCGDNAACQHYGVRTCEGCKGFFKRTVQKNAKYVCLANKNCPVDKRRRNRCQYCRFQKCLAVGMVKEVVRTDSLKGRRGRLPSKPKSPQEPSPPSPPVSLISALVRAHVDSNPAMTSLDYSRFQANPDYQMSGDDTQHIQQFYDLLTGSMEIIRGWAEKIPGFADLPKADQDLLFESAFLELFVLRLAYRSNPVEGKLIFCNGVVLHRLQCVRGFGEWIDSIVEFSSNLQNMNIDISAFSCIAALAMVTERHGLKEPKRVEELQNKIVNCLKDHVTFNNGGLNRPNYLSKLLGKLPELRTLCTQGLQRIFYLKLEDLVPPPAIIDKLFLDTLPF

System in the first assay: not listed separately
Description: ATG_M_32_TRANS: Attagene TRANS-FACTORIAL HepG2 Assay for M32 Transcription Factor (Internal Marker) (AID 2282984).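 Note: transcript level of a background control reporter unit measured by RT-PCR and capillary electrophoresis.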 The following applies: HepG2 Attagene TRANS M32 internal marker reporter. Put shortly:
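Internal-marker readout from a multiplexed transcription reporter panel. HepG2 cells were transfected with GAL4-UAS reporter units, treated 24 hours, and reporter transcript levels determined by fluorescence after RT-PCR and capillary separation.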
As for `Clc1cc(Cl)c(Cl)c(Cl)c1Cl`, the outcome was inactive.

Regarding `CCC1COC(=O)O1` (stereo not given), the molecule was called inactive.

For `N#Cc1ccc(C(c2ccc(C#N)cc2)n2cncn2)cc1`, the molecule was classed as inactive.

Regarding `CC(C)C(=O)OCCc1ccccc1`, the call was inactive.

Take `CC1(C)C(=O)N(CO)C(=O)N1CO`: the molecule was classed as inactive.

For the molecule `CC(C)(C)NC(=O)[C@H]1CC[C@H]2[C@@H]3CC[C@H]4NC(=O)C=C[C@]4(C)[C@H]3CC[C@]12C`, the result was inactive.

For the molecule `CCN1CN(CC)CN(CC)C1`, the molecule was called inactive.

With `CC(=O)OCc1ccccc1`, the outcome was inactive.

With `CCC(C)c1ccccc1` (stereo not given), the molecule was classed as inactive.

In the case of `CCCCCCCCCCCC(=O)N(C)CC(=O)O`, the molecule was called inactive.

As for `CCCCOCCOCCOC(C)=O`, the outcome was inactive.

With `Nc1cccc(N)n1`, the result was inactive.

For `CCCSSCCC`, the call was inactive.

As to `Cc1cc(C)n(CO)n1`, the call was inactive.

`C1CCSC1`: the call was inactive.

For the molecule `CCOC(=O)OC(=O)OCC`, the call was inactive.

For `CC(=O)c1ccccc1O`, the molecule was classed as inactive.

Take `CCCCNS(=O)(=O)c1ccccc1`: the outcome was inactive.

Another assay concerns the target Nuclear receptor subfamily 4 group A member 2 (Homo sapiens) (UniProt P43354). In words: ATG_NURR1_TRANS: Attagene TRANS-FACTORIAL HepG2 Assay for human Nuclear Receptor Related Protein 1 (NURR1) (AID 2282985). The following applies: HepG2 Attagene TRANS reporter, mRNA readout. Put shortly: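 Endpoint: reporter mRNA increase relative to DMSO. HepG2 cells transfected with reporter units, treated 24 h; RNA processed by RT-PCR, labelling, HpaI digestion and capillary electrophoresis.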
With `CC1(C)CC(O)CC(C)(C)N1[O]`, the result was inactive.

For the molecule `O=C(O)CCCC(=O)O`, the call was inactive.

In the case of `Clc1cc(Cl)c(Cl)c(Cl)c1Cl`, the outcome was inactive.

Turning to `Oc1ccc(/C=C/c2cc(O)cc(O)c2)cc1`, the half-maximal activity concentration (AC50) was 74.6 µM (active).

As to `CC1CCC(=O)C1=O` (stereo not given), the molecule was classed as inactive.

On to `CC(C)C(=O)OCCc1ccccc1`, for which the molecule was classed as inactive.

In the case of `CC(C)CCCCCOC(=O)CS`, the result was inactive.

Regarding `CCN1CN(CC)CN(CC)C1`, the molecule was called inactive.

Consider `Cc1ccc(S(=O)(=O)N=C=O)cc1`, for which the molecule was classed as inactive.

Turning to `CC1CCC(C(C)(C)S)C(=O)C1` (stereo not given), the molecule was classed as inactive.

Regarding `Nc1cccc(N)n1`, the result was inactive.

Turning to `CCCSSCCC`, the outcome was inactive.

Turning to `C1CCSC1`, the outcome was inactive.

As for `CCOC(=O)OC(=O)OCC`, the molecule was classed as inactive.

For the molecule `CC(=O)c1ccc(S(=O)(=O)NC(=O)NC2CCCCC2)cc1`, the call was inactive.

On to `CO[Si](CCCS)(OC)OC`, for which the molecule was called inactive.

The target in the next assay is Transcriptional activator Myb (Homo sapiens) (UniProt P10242). In words: ATG_Myb_CIS: Attagene CIS-FACTORIAL HepG2 Assay for human Myeloblastosis (Myb) Proto-Oncogene Transcription Factor (AID 2282986; active = hit-call score of the fitted dose curve at least 0.9, where 1 is the maximum; inactive = score below 0.9). The conditions noted are these: HepG2 Attagene CIS-FACTORIAL Myb reporter transcription; actives raise or lower the signal. In short, it runs like this: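 Using HepG2 liver cells bearing transiently transfected cis-promoter reporter constructs, the assay measures induction or loss of reporter mRNA after 24 hours of dosing. Detection used fluorescently labeled RT-PCR products separated by capillary electrophoresis.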
Transcriptional activator Myb (Homo sapiens), sequence (P10242 whole entry, looked up): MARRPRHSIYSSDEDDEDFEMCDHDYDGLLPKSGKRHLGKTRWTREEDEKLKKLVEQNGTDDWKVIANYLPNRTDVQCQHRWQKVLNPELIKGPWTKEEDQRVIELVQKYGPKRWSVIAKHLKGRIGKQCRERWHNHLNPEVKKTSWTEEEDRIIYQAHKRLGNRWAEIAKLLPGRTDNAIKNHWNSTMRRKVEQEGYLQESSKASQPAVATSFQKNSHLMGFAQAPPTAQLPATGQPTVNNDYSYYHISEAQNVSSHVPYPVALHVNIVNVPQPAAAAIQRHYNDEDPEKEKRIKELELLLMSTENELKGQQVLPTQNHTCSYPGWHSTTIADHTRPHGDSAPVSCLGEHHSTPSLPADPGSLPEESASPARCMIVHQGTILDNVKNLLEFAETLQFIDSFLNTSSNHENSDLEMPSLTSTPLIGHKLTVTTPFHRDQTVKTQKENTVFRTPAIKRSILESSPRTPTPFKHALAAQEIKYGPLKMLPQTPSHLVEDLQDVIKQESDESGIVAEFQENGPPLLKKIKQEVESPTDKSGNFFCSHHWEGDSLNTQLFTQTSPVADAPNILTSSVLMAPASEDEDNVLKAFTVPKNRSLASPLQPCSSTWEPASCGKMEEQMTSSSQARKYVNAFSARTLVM
On to `CC1(C)CC(O)CC(C)(C)N1[O]`, for which the outcome was inactive.

On to `Clc1cc(Cl)c(Cl)c(Cl)c1Cl`, for which the molecule was called inactive.

Consider `CCC1COC(=O)O1` (stereo not given), for which the result was inactive.

With `CCCCCC(=O)OCC`, the molecule was classed as inactive.

Consider `N#Cc1ccc(C(c2ccc(C#N)cc2)n2cncn2)cc1`, for which the call was inactive.

In the case of `Oc1ccc(/C=C/c2cc(O)cc(O)c2)cc1`, the result was inactive.

`CC1CCC(=O)C1=O` (stereo not given): the molecule was called inactive.

Consider `CC(C)C(=O)OCCc1ccccc1`, for which the outcome was inactive.

With `CC(C)(C)NC(=O)[C@H]1CC[C@H]2[C@@H]3CC[C@H]4NC(=O)C=C[C@]4(C)[C@H]3CC[C@]12C`, the molecule was called inactive.

Regarding `CC(C)CCCCCOC(=O)CS`, the outcome was inactive.

Regarding `Cc1ccc(S(=O)(=O)N=C=O)cc1`, the result was inactive.

On to `CCCCCCCCCCCC(=O)N(C)CC(=O)O`, for which the outcome was inactive.

For `CCCCOCCOCCOC(C)=O`, the result was inactive.

`CC1CCC(C(C)(C)S)C(=O)C1` (stereo not given): the outcome was inactive.

Consider `Nc1cccc(N)n1`, for which the molecule was classed as inactive.

Take `CCCSSCCC`: the result was inactive.

For `Cc1cc(C)n(CO)n1`, the outcome was inactive.

On to `C[Si]1(C)O[Si](C)(C)O[Si](C)(C)O[Si](C)(C)O[Si](C)(C)O1`, for which the result was inactive.

On to `C1CCSC1`, for which the result was inactive.

For the molecule `Cc1noc(NS(=O)(=O)c2ccc(N)cc2)c1C`, the call was inactive.

Consider `C=CC(=O)OCCCCCCCC(C)C`, for which the call was inactive.

In the case of `CCOC(=O)OC(=O)OCC`, the molecule was classed as inactive.

On to `CC(=O)c1ccc(S(=O)(=O)NC(=O)NC2CCCCC2)cc1`, for which the call was inactive.

For `O=C(Oc1ccccc1)c1ccccc1C(=O)Oc1ccccc1`, the outcome was inactive.

For the molecule `Cc1c(C(=O)c2c[nH]n(C)c2=O)ccc(S(C)(=O)=O)c1C1=NOCC1`, the call was inactive.

Regarding `CC(=O)c1ccccc1O`, the molecule was classed as inactive.

For `CO[Si](CCCS)(OC)OC`, the outcome was inactive.

As to `CCOC(=O)CC(=O)c1ccccc1`, the molecule was classed as inactive.

With `CCCCNS(=O)(=O)c1ccccc1`, the result was inactive.

Take `Cc1c(Cl)cccc1Cl`: the molecule was classed as inactive.

For the molecule `Clc1cccnc1`, the outcome was inactive.
